Shown are actives, neighbours in structure and some others; about 3.9% of the full set was active somewhere.
C8 TRAIL sens – sensitizes caspase-8 expressing cells to TRAIL; inhibition (viability loss, TRAIL sensitization), % at 10 µM; 360,000 tested, 1% active; NB7+C8 cells + TRAIL, ATPlite viability luminescence;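 active = compounds causing at least 50% loss of cell viability in the single-dose screen, relative to plate controls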
HSP90 inh – inhibitors of HSP90 luciferase refolding in rabbit reticulocyte lysate; luciferase refolding luminescence, 3 h; inhibition, % at 5.6 µM; 290,000 tested, 0.91% active; AID 1789;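 active = inhibition above the screen-wide mean plus 3 SD, computed separately per campaign, cut at about 16% in these data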;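 also: 0% = DMSO wells and 100% = 60 µM geldanamycin wells; inhibitors lower the luminescence because luciferase stays unfolded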
TWEAK-Fn14 inh – TWEAK-Fn14 signaling inhibition. TWEAK-stimulated Fn14 reporter cells, luciferase luminescence, 8 h. inhibition, % at 10 µM. 360,000 tested, 2% active; in the data active = inhibition above about 50%
TROY signal inh – TROY signaling inhibition; Q293 LMP1-TROYcd NF-kB luciferase reporter, 4 h; inhibition, % at 10 µM; 360,000 tested, 0.98% active;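 active = compounds whose plate-normalised and pattern-corrected inhibition of the luciferase reporter signal at the single screening dose is 50% or more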
HIF-2a block – HIF-2a inhibition | 360,000 tested, 0.72% active | inhibition, % at 18.8 µM | 786-0 RCC cells HIF-2a reporter, luciferase luminescence, overnight;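 active = inhibition of the luminescence signal of 40% or more relative to plate controls, in a single-dose primary screen at 18.75 µM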
aSyn 5UTR inh – MLPCN primary screen, SNCA 5' untranslated region | alpha-synuclein 5'UTR reporter, inhibitor activity | 300,000 tested, 0.82% active | inhibition, % (tested at 7.5 µM); in the data active = inhibition above about 60%;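 also: H4 neuroglioblastoma cells stably carrying SNCA 5'UTR luciferase fusion; 0% = DMSO wells and 100% = positive control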
* hit, by the source's call; nt = not tested or not shown; ! = a repeat was not active.

SMILES	C8 TRAIL sens	HSP90 inh	TWEAK-Fn14 inh	TROY signal inh	HIF-2a block	aSyn 5UTR inh
Cc1cccc(NC(=O)CCCN=C2NS(=O)(=O)c3ccccc32)c1C	14	nt	-3	-8	-1	nt
C#Cc1ccc([C@@H]2C=C(C(=O)O)O[C@H](OCc3ccc(CO)cc3)C2)cc1	10	16*	5	-10	-1	-7
N#C/C(=N/Nc1ccc(S(=O)(=O)N2CCOCC2)cc1)C(N)=O	0	3	-2	-2	6	3
O=C1CCC[C@@H]2C[C@@]3(C[C@@H]4CCN1[C@H]24)Nc1cc(Cl)c(Cl)cc1NC3=NCc1ccccc1	-11	nt	-1	-23	-125	nt
Cc1ccc(C(=O)Nc2nc3ccccc3s2)s1	49	16	69*	10	-290	-34
O=C(c1ccco1)N1CCN(C(=O)C2CCCc3c2[nH]c2ccc(Cl)cc32)CC1 (stereo not drawn)	16	0	66*	nt	-9	42
Cc1[nH]n(-c2ccccc2)c(=O)c1/C=N/NC(=O)c1cccc([N+](=O)[O-])c1	54*	4	1	9	-27	nt
COc1ccc(Br)cc1/C=N/NC(=O)c1ccc(COc2ccc3c(c2)CCC3)o1	-5	10	-23	-47	-26	-42
Cc1ccc(NC(=O)c2cc(C)nc3ccccc23)cc1	-2	5	-9	17	-14	-8
COc1cccc(N=c2oc3ccc(OC)cc3cc2-c2nc3ccccc3[nH]2)c1	63*	-1	62*	48	-206	-36
CCCCc1ccc(-c2ccc(C)cc2O)nc1	43	-1	33	-4	-249	84*
Cc1ccc(-n2c(C)cc(C(=O)COC(=O)c3c(C)noc3C)c2C)cc1	36	-2	15	6	-214	-199
Cc1ccc2nc(Cl)c(/C=N/NC(=O)c3ccccc3O)cc2c1	3	-1	-10	52*	-25	-23
O=C(Nc1ccccc1-c1ccccc1)c1ccccc1	-6	-1	62*	-18	-7	2
COP(C)(=O)c1c(C)nn(-c2ccccc2)c1C (stereo not drawn)	-13	1	69*	nt	13	1
Cc1ccc(Nc2nc(CSc3nnc(-c4cccnc4)n3-c3ccccc3C)cs2)cc1	9	-2	53*	51*	-20	-9
Cc1cc(=O)oc2cc(O)cc(OCc3ccccc3)c12	8	nt	32	6	-75	nt
Cc1cccc(CNc2ncnc3ccc(-c4ccoc4)cc23)c1	27	nt	94*	55*	6	nt
CCN(Cc1ccccc1)C(=O)CN1C(=O)NC2(CC(C)CC(C)(C)C2)C1=O (stereo not drawn)	-5	9	26	18	18	19
COc1ccc(-c2cc3cc4c(cc3cn2)OCO4)cc1	54*	nt	54*	17	-136	nt
O=c1[nH]c2ccccc2c(O)c1SCCO	-3	1	4	-13	16	1
Cc1cc(C(=O)NC2CCCc3c2cnn3-c2ccc(C(C)(C)C)cc2)nn1C (stereo not drawn)	18	-3	61*	39	2	8
CN(C)CC(CCC(CN(C)C)C(=O)c1ccccc1)C(=O)c1ccccc1 (stereo not drawn)	16	4	98*	56*	94*	-37
CNC(=O)Nc1ccccc1C(=O)NCc1ccccc1	1	0	62*	-7	12	28
Cc1cccc(NC(=O)c2sc(C)nc2C)c1	19	1	-22	-44	-188	-58
SMILES	C8 TRAIL sens	HSP90 inh	TWEAK-Fn14 inh	TROY signal inh	HIF-2a block	aSyn 5UTR inh
COc1ccc(-c2cc(C#N)nc(Cl)n2)cc1	21	4	30	80*	14	1
COc1ccccc1NC(=S)N1CCCc2ccccc21	-4	1	66*	54*	17	14
CC1CCC/C(=C(\C#N)c2nc(-c3cc4ccccc4oc3=O)cs2)C1 (stereo not drawn)	19	7	64*	66*	-104	-122
CC1=C(C(=O)N2CCCCCC2)CC(CC(=O)NCC2CCCCC2)C(=O)N1Cc1ccc(F)cc1 (stereo not drawn)	7	nt	1	5	0	nt
Cc1ccnc(NC(=O)CNC(=O)c2sc3ccccc3c2Cl)c1	-1	nt	3	36	-232	-216
Cc1cccc(C)c1NC(=O)C1c2ccccc2OCC(=O)N1CCc1ccccc1 (stereo not drawn)	-4	nt	1	5	1	nt
Cc1ccc(C(=O)N/N=c2\oc3ccccc3cc2C(N)=O)cc1	12	0	-6	-45	-22	2
O=c1c2cnn(-c3ccccc3)c2nc(-c2ccco2)n1-c1ccccc1	16	4	55*	16	14	-59
FC(F)(F)c1ccccc1-n1c(-c2ccco2)n[nH]c1=S	-7	8	88*	25	-6	-7
COCC(=O)N1CCCC(CNS(=O)(=O)c2ccc(OC)cc2)C1 (stereo not drawn)	-2	2	-9	71*	7	-12
Cc1ccc2nc(C(C)(C)C)c(Cc3cccc(Cl)c3)n2c1	7	nt	1	44	-166	nt
O=C(N/N=C/c1cn(-c2ccccc2)nc1-c1cccnc1)c1ccc(F)cc1	3	-2	6	-11	-8	-11
Cc1cc(C(=O)CSc2nc3ccccc3[nH]2)c(C)n1Cc1ccco1	44	10	92*	81*	-132	-20
CCCCCCCCCCOC(=O)Cn1c(COc2ccc(OC)cc2)[n+](C)c2ccccc21	38	12	62*	65*!	-57	25
CCOC(=O)CC(=O)CSc1nc2sc(C)cc2c(=O)n1Cc1ccco1	-3	5	-8	7	0	22
N#Cc1ccccc1OCCN1C(=O)c2ccccc2C1=O	-7	-6	17	-48	-146	-19
COc1ccc(C2C(C(=O)N3CCCC3)c3cc(OC)c(OC)cc3C(=O)N2C)cc1OC (stereo not drawn)	6	7	-4	-3	23	1
Cc1ccc(C(=O)N/N=C\c2ccc(OC(=O)c3cccc(F)c3)cc2)cn1	12	-1	-28	-38	-3	19
CC(C)NC(=O)N(C)C[C@@H]1OCc2cnnn2CCCC(=O)N([C@@H](C)CO)C[C@H]1C	2	nt	16	-6	-7	nt
c1ccc(-c2noc(-c3ccc4ccccc4c3)n2)cc1	55*	13	81*	69*	-85	77*
Cc1onc(-c2ccccc2)c1C(=O)NC(=S)NNC(=O)c1ccccc1O	36	1	24	-30	20	63*
O=C(/C=C/c1ccccc1)Nc1ccc2c(c1)C(=O)NC2=O	50*	-4	-42	-49	-86	11
COC(=O)CN1C(=O)N(c2ccccc2)C(N(O)C(=O)Nc2ccccc2)C1(C)C (stereo not drawn)	-23	4	0	-27	-30	-5
